Experimental data: PubChem BioAssay

What follows are compounds tested on Wnt5a (protein binding on small-molecule microarray) (assay: small molecules binding Wnt5a protein – biophysical, small-molecule microarray, 635/667 nm fluorescence, primary screen (AID 1142;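 also: fluorescence read at 667 nm with signal to noise per printed feature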)). Conditions: 635 nm fluorescence, higher = more signal.

Structure (SMILES) | composite z-score
NCCCCCNC(=O)[C@@H]1C[C@@H]2C(=O)N3CCC[C@H]3C(=O)N2[C@@H]1c1cccc(OCCO)c1 | 0.369
C=CC[C@]1(C(=O)NCc2ccccc2)N=C(c2ccc(OCCCO)cc2)O[C@H]1c1ccccc1 | -0.2
COCCOC(=O)N1C(=O)[C@@]2(c3cc(C#CCNC(N)=O)ccc31)[C@H](c1ccc(O)cc1)N1[C@H](c3ccccc3)[C@H](c3ccccc3)OC(=O)[C@H]1[C@@H]2C(=O)N1CCCCCCC1 | 0.272
O=C1[C@H]2[C@H]3[C@H](O)[C@H](O)CC(=NO[C@@H]4O[C@H](CO)[C@@H](O)[C@H](O)[C@H]4O)[C@@H]3CC[C@H]2C(=O)N1Cc1ccc2c(c1)OCO2 | 0.163
O=C1[C@H]2[C@H]3[C@H](O)[C@H](O)CC(=NOCc4ccccc4)[C@@H]3CC[C@H]2C(=O)N1C1CCCCC1 | 0.0062
O=C1[C@H]2[C@H]3[C@H](O)[C@H](O)CC(=NO[C@@H]4O[C@H](CO)[C@@H](O)[C@H](O)[C@H]4O)[C@H]3CC[C@H]2C(=O)N1Cc1ccc2c(c1)OCO2 | -0.228
O=C(NN=C1C[C@@H](O)[C@@H](O)[C@@H]2[C@@H]3C(=O)N(c4cccc(Oc5ccccc5)c4)C(=O)[C@@H]3CC[C@H]12)OCc1ccccc1 | -0.132
CC(C)CON=C1C[C@@H](O)[C@@H](O)[C@@H]2[C@@H]3C(=O)N([C@@H](C)c4ccccc4)C(=O)[C@@H]3CC[C@H]12 | 0.257
CC(=O)O[C@H]1C2=C(C(=O)[C@@H]3O[C@@H]31)[C@H]1C(C)O[C@@H]2[C@@]23C(=O)[C@@H]4O[C@@H]4[C@@H](O)C2=CO[C@H](C)[C@@H]13 (stereo partly specified) | 0.129
CC(C)(C)N1C(=O)[C@H]2[C@H]3[C@H](O)[C@H](O)CC(=NOCc4ccccc4)[C@@H]3CC[C@H]2C1=O | 0.351
O=C1[C@H]2[C@H]3[C@H](O)[C@H](O)CC(=NOC[C@@H](O)COCc4ccco4)[C@H]3CC[C@H]2C(=O)N1c1cccc(Oc2ccccc2)c1 | -0.31
CC(C)=CCCC(C)=CCON=C1C[C@@H](O)[C@@H](O)[C@@H]2[C@@H]3C(=O)N(C[C@@H]4CCCO4)C(=O)[C@@H]3CC[C@@H]12 | 0.311
Cc1ccc(S(=O)(=O)N[C@@H]2COC(=O)[C@H](C)COC(=O)CC=C[C@H]2C)cc1 | 0.0114
CCc1cc2c(nc1CC)CCN(CCC(C)=NO[C@@H](C)c1cc(-c3c(C)cc(C)cc3C)no1)C2 | -0.0627
CC(=O)OC[C@H]1O[C@@H](ON=C(C)CCN2CCc3nc(-c4ccccc4)c(-c4ccccc4)cc3C2)[C@H](OC(C)=O)[C@@H](OC(C)=O)[C@@H]1OC(C)=O | 0.344
Cc1ccc(S[C@]2(C(=O)NCC(F)(F)F)CC(=O)N(Cc3ccccc3Cl)[C@@H]2c2ccc(CO)cc2I)cc1 | -0.273
CO[C@@H]1COC(=O)CC=C[C@@H](C)COC(=O)[C@H](COCc2ccccc2)NC(=O)CC=C[C@H]1C | -0.146
O[C@@H](Cc1ccccc1)[C@H]1C2C=CCCC(c3ccccc3)=C2CN1Cc1cccc(Cl)c1 (stereo partly specified) | 0.0825

Structure (SMILES) | composite z-score
CC(=O)OC[C@H]1O[C@H](CCON=C[C@@H](C)[C@H](OCc2ccccc2)C(C)C)C=C[C@@H]1OC(C)=O | -0.0629
CC1(C)OCC(C(O)C2=CCCCC2=O)CO1 (stereo unspecified) | 0.24
CO[C@@H]1COC(=O)CC=C[C@@H](C)[C@@H]2C=C[C@H](O)[C@@H](COC(=O)[C@H](C)NC(=O)CC=C[C@H]1C)O2 | 0.0389
CCCCCN1CC=CC23O[C@@H]4C=CCOC(=O)[C@@H]4[C@H]2C(=O)N(CCCCCCO)[C@@H]3C1=O (stereo partly specified) | -0.485
COCCCNC(=O)[C@@]1(C)c2ccccc2C(=O)N(Cc2ccc(OC(F)(F)F)cc2)[C@H]1c1ccc(CO)cc1 | -0.0685
CC(C)[C@@H](OCc1ccccc1)[C@H](C)C=NO[C@H](C)c1cn([C@H](CO)Cc2ccccc2)nn1 | 0.231
c1ccc(C2NCCc3c2[nH]c2ccccc32)cc1 (stereo unspecified) | -0.18
O=C1NC(=O)C2C1C=CC(C(O)Cc1ccccc1)N2Nc1ccccn1 (stereo unspecified) | 0.0926
CCOC(=O)[C@H](Cc1ccccc1)NC(=O)CCC1CC(OC(=O)NCCc2ccc(F)cc2)CC2(CCCC(COC(=O)NCC(c3ccccc3)c3ccccc3)O2)O1 (stereo partly specified) | 0.0879
COCCOC(=O)N1C(=O)[C@@]2(c3cc(C#Cc4ccc(OC)cc4)ccc31)[C@H](C(=O)N1CCN(c3ncccn3)CC1)[C@H]1C(=O)O[C@H](c3ccccc3)[C@H](c3ccccc3)N1[C@@H]2c1ccc(OCCO)cc1 | 0.044
CC(=O)OC[C@H]1O[C@@H](ON=C[C@@H](C)[C@H](OCc2ccccc2)C(C)C)[C@H](OC(C)=O)[C@@H](OC(C)=O)[C@@H]1OC(C)=O | 0.235
COC(=O)CC=C[C@@H](C)[C@@H](C=NO[C@H](C)c1cn([C@@H]2COC[C@H]2O)nn1)OC | 0.0282
CC(CCN1CCc2nc(-c3ccccc3)c(-c3ccccc3)cc2C1)=NOC(C)CN1CCCCc2nc(C)c(C)cc21 (stereo unspecified) | 0.0802
CC(=O)OC[C@H]1O[C@H](C#CCCCc2ccccc2)C=C[C@@H]1OC(C)=O | 0.18
CCOc1ccc(N2C(=O)/C(=C/C=C/c3ccccc3OC)S(=O)(=O)C2c2cccc([N+](=O)[O-])c2)cc1 (stereo unspecified) | -0.0676
COC(=O)[C@@H]1N=C(c2ccc(OCCCO)cc2)O[C@@H]1c1ccccc1N=[N+]=[N-] | 0.122
CCN1C(=O)[C@H]2[C@H]3[C@H](O)[C@H](O)CC(=NOC(C)CN4CCCCc5nc(C)c(C)cc54)[C@@H]3CC[C@H]2C1=O (stereo partly specified) | 0.185
CC(C)(C)OC(=O)CC[C@]1(C(N)=O)COC(c2ccc(OCCCO)cc2)=N1 | 0.681
